Experiment [1] is described as follows: qHTS of pediatric cancer cell lines to identify multiple opportunities for drug repurposing: Primary screen for SJ-GBM2 cells (AID 1347091). Also: potency is read from the fitted curve at half-maximal effect. Summed up: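 Viability measured as metabolically active cells via CellTiter-Glo luminescence following 48 hours of compound exposure, 11-point dilutions in confirmatory testing. 500-1,000 cells/well plated 5 hours before dosing; controls were DMSO and 2.3 µM bortezomib.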
For orientation: qHTS replaces the single test concentration by a dilution series.

Experiment [2] in a line: qHTS of pediatric cancer cell lines to identify multiple opportunities for drug repurposing: Primary screen for A673 cells (AID 1347092). Also: nearly all actives have a fitted effect of over 45% in size. Also: potency is read from the fitted curve at half-maximal effect. Summed up:
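Cell viability of A673 measured by CellTiter-Glo ATP luminescence after 48 hours compound exposure. Dilution series spanned 0.78 nM to 46 µM (MIPE, 11-point) or 0.59 nM to 46 µM (NPC, 8-point); bortezomib 2.3 uM positive control.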

The nature of experiment [3]: qHTS of pediatric cancer cell lines to identify multiple opportunities for drug repurposing: Primary screen for SK-N-MC cells (AID 1347093). Also: potency is read from the fitted curve at half-maximal effect. A digest of the protocol: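 Metabolically active cells were quantified by ATP-dependent luminescence (CellTiter-Glo, 15 min at room temperature) following 48 h treatment. Cells had been plated at 500-1,000 per well and settled for 5 h beforehand.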

Experiment [4] in a line: qHTS of pediatric cancer cell lines to identify multiple opportunities for drug repurposing: Primary screen for NB-EBc1 cells (AID 1347095). Also: potency is read from the fitted curve at half-maximal effect. A digest of the protocol:
(§1)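 Viability was measured as metabolically active cells after 48 hours of treatment, read by CellTiter-Glo luminescence. Compounds were tested at multiple final concentrations, giving concentration-response curves.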

Experiment [5] is described as follows: qHTS of pediatric cancer cell lines to identify multiple opportunities for drug repurposing: Primary screen for U-2 OS cells (AID 1347096). Also: nearly all actives have a fitted effect of over 50% in size. Also: potency is read from the fitted curve at half-maximal effect. Summed up: (§2)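 Viability after 48 h compound treatment at 37C, 500-1,000 cells/well, read as ATP luminescence with CellTiter-Glo. Primary screens used 11-point (MIPE, 0.78 nM-46 µM) or 8-point (NPC, 0.59 nM-46 µM) final concentrations; follow-up screens used 11-point dilutions.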

Experiment [6] can be described thus: qHTS of pediatric cancer cell lines to identify multiple opportunities for drug repurposing: Primary screen for Saos-2 cells (AID 1347097). Also: nearly all actives have a fitted effect of over 40% in size. Also: potency is read from the fitted curve at half-maximal effect. A digest of the protocol: as §1
Experiment [7] in a line: qHTS of pediatric cancer cell lines to identify multiple opportunities for drug repurposing: Primary screen for NB1643 cells (AID 1347099). Also: potency is read from the fitted curve at half-maximal effect; nearly all actives have a fitted effect of over 50% in size. Summed up: as §1
A short description of experiment [8]: qHTS of pediatric cancer cell lines to identify multiple opportunities for drug repurposing: Primary screen for LAN-5 cells (AID 1347100). Also: potency is read from the fitted curve at half-maximal effect. A digest of the protocol: as §2
Experiment [9] in a line: qHTS of pediatric cancer cell lines to identify multiple opportunities for drug repurposing: Primary screen for Rh18 cells (AID 1347102). Also: nearly all actives have a fitted effect of over 65% in size. Also: potency is read from the fitted curve at half-maximal effect. A digest of the protocol:
as §2

A short description of experiment [10]: qHTS of pediatric cancer cell lines to identify multiple opportunities for drug repurposing: Primary screen for OHS-50 cells (AID 1347103). Also: nearly all actives have a fitted effect of over 40% in size. Also: potency is read from the fitted curve at half-maximal effect. A digest of the protocol:
(§3)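 Cells (500-1,000/well) rested 5 h, then received compounds for 48 h; metabolically active cells were measured by CellTiter-Glo luminescence. Final concentrations spanned up to 46 µM (MIPE, 11-point) or 0.59 nM-46 µM (NPC, 8-point) in primary screens, 11-point in follow-ups.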

A short description of experiment [11]: qHTS of pediatric cancer cell lines to identify multiple opportunities for drug repurposing: Primary screen for MG 63 (6-TG R) cells (AID 1347105). Also: nearly all actives have a fitted effect of over 50% in size. Also: potency is read from the fitted curve at half-maximal effect. A digest of the protocol:
as §1

A short description of experiment [12]: qHTS of pediatric cancer cell lines to identify multiple opportunities for drug repurposing: Primary screen for Rh30 cells (AID 1347107). Also: nearly all actives have a fitted effect of over 75% in size. Also: potency is read from the fitted curve at half-maximal effect. Summed up:
as §2

Experiment [13] in a line: qHTS of pediatric cancer cell lines to identify multiple opportunities for drug repurposing: Confirmatory screen for A673 cells (AID 1347110).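 Also: potency is read from the fitted curve at half-maximal effect; cells exposed to compound for 48 h before the viability read; nearly all actives have a fitted effect of over 65% in size.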 Summed up: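 Viability was read as ATP luminescence (CellTiter-Glo) after 48 h of compound exposure at 37 C in A673 cells seeded at 500-1,000/well. Titrations reached 46 uM final, with 11 points in the confirmatory screen. Concentration-response curves were fitted directly.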

Experiment [14] in a line: qHTS of pediatric cancer cell lines to identify multiple opportunities for drug repurposing: Primary screen for SK-N-SH cells (AID 1347098). Also: nearly all actives have a fitted effect of over 65% in size. Also: potency is read from the fitted curve at half-maximal effect. A digest of the protocol: as §3
Experiment [15] is described as follows: qHTS of pediatric cancer cell lines to identify multiple opportunities for drug repurposing: Primary screen for BT-12 cells (AID 1347101). Also: nearly all actives have a fitted effect of over 25% in size. Also: potency is read from the fitted curve at half-maximal effect. Summed up:
as §3

Experiment [16] is described as follows: qHTS of pediatric cancer cell lines to identify multiple opportunities for drug repurposing: Primary screen for RD cells (AID 1347104). Also: nearly all actives have a fitted effect of over 55% in size. Also: potency is read from the fitted curve at half-maximal effect. Summed up: as §1
A short description of experiment [17]: qHTS of pediatric cancer cell lines to identify multiple opportunities for drug repurposing: Primary screen for control Hh wild type fibroblast cells (AID 1347106).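 Also: series mostly up to about 46 µM; a drop in luminescence marks cytotoxicity and a rise apparent proliferation; nearly all actives have a fitted effect of over 55% in size.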 A digest of the protocol: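 Cells (500-1,000/well) in growth media were settled 5 h at 37 degrees C, then given compounds for 48 h. Viability was read as CellTiter-Glo luminescence. Primary runs used MIPE at 11 points (0.78 nM-46 µM) and NPC at 8 points (0.59 nM-46 µM); follow-ups used 11 points.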

A short description of experiment [18]: qHTS of pediatric cancer cell lines to identify multiple opportunities for drug repurposing: Primary screen for BT-37 cells (AID 1347094). Also: potency is read from the fitted curve at half-maximal effect. A digest of the protocol: as §1
A short description of experiment [19]: qHTS of pediatric cancer cell lines to identify multiple opportunities for drug repurposing: Primary screen for Rh41 cells (AID 1347108). Also: nearly all actives have a fitted effect of over 70% in size. Also: potency is read from the fitted curve at half-maximal effect. A digest of the protocol:
as §1

Experiment [20] is described as follows: qHTS of pediatric cancer cell lines to identify multiple opportunities for drug repurposing: Confirmatory screen for NB1643 cells (AID 1347109). Also: nearly all actives have a fitted effect of over 45% in size. Summed up: as §2

Inconclusive results are not listed. Active and inactive are the calls of the source. Calls follow the shape of the dose curve; as a rule, active = well fitted curve in the direction sought with a large enough effect; inconclusive = small, poorly fitted or top-dose-only effect, or another doubt; inactive = no such curve, though single readings can be large; an effect the other way counts as inactive or inconclusive.

Take `COc1cc([C@@H]2c3cc4c(cc3[C@@H](O)C3COC(=O)C32)OCO4)cc(OC)c1O` (stereo not given in full): the Potency in experiment [1] was 0.0148 µM (active); in [2], 0.0372 µM (active); in experiment [3], 0.0469 µM (active); in experiment [4], 0.0066 µM (active); in experiment [6], 0.0209 µM (active); in [7], 6.62 µM (active). For the same compound, the Potency in experiment [8] was 0.0132 µM (active); in experiment [10] it was 0.0343 µM (active); in experiment [13], 0.522 µM (active). Moreover, the Potency entry in experiment [5], in experiment [9], in experiment [11] and in experiment [12] was “inactive” each time.

Take `COc1ccc(C(c2ccc(OC)cc2)C(Cl)(Cl)Cl)cc1`: the Potency is 21.5 µM (active) in experiment [1]; 38.2 µM (active) in [2]; 42.8 µM (active) in experiment [3]; 13.5 µM (active) in experiment [4]; 30.3 µM (active) in experiment [6]; 49.8 µM (active) in experiment [14].

For the compound `CC(=CCCC1=CCC(C2=CC(=O)OC2O)OC1O)CCC1=C(C)CCCC1(C)C` (stereo not given), the Potency entry in [1], in experiment [2], in experiment [4], in [5], in [6] and in [8] was “inactive” throughout. In addition, the Potency entry in [15], in experiment [10], in experiment [16], in experiment [17] and in [12] was “inactive” throughout.

For `O=[N+]([O-])c1ncc[nH]1`, the Potency result in experiment [1], in [3], in experiment [18], in [4], in experiment [5] and in [6] was “inactive” in each case. Besides, the Potency result in experiment [14], in [8], in [9], in [10], in experiment [16] and in experiment [12] was “inactive” in each case. For the same compound, in experiment [19], the Potency result was “inactive”.

In the case of `CC[C@@H](C(N)=O)N1CCCC1=O`, the Potency result in experiment [1], in experiment [18], in experiment [4], in experiment [5], in [6] and in [8] was “inactive” throughout. Further, the Potency result in experiment [15], in experiment [9], in [10], in experiment [11], in [17] and in experiment [12] was “inactive” throughout. Besides, the Potency entry in experiment [19] was “inactive”. The Potency in experiment [3] is 26.4 µM (active).

In the case of `COC[C@H]1OC(=O)c2coc3c2[C@@]1(C)C1=C(C3=O)[C@@H]2CC[C@H](O)[C@@]2(C)C[C@@H]1OC(C)=O`, the Potency is 0.469 µM (active) in experiment [1]; 0.296 µM (active) in [3]; 6.85 µM (active) in [18]; 0.526 µM (active) in experiment [4]; 2.09 µM (active) in [6]; 27.1 µM (active) in experiment [14]. The Potency in [8] is 2.64 µM (active); in experiment [9], 4.69 µM (active); in [10], 0.306 µM (active); in experiment [16], 14.8 µM (active); in [11], 1.87 µM (active); in experiment [19], 11.8 µM (active). Moreover, in experiment [17], the Potency entry was “inactive”.

Take `CCN1C[C@]2(OC(=O)c3ccccc3NC(C)=O)CC[C@H](OC)[C@@]34[C@H]5CC6[C@@H](OC)C[C@](O)(C(C[C@@H]23)[C@@H]14)[C@@]5(O)[C@@H]6OC`: the Potency entry in experiment [1], in experiment [2], in experiment [18], in [4], in experiment [5] and in [6] was “inactive” in each case. In addition, the Potency entry in experiment [8], in experiment [15], in experiment [9], in experiment [10], in experiment [16] and in experiment [17] was “inactive” throughout. For the same compound, the Potency result in experiment [12] and in [19] was “inactive” in each case.

As to `CC(C)N[C@@H]1CCn2c(=O)[nH]c3cccc(c32)[C@@H]1O`, the Potency was 6.62 µM (active) in experiment [1]; 1.05 µM (active) in [3]; 27.3 µM (active) in [18]; 11.8 µM (active) in [5]; 5.26 µM (active) in experiment [6]; 8.57 µM (active) in experiment [14]. The Potency is 4.18 µM (active) in experiment [7]; 0.743 µM (active) in experiment [8]; 3.06 µM (active) in [15]; 4.69 µM (active) in experiment [9]; 1.37 µM (active) in experiment [10]; 3.72 µM (active) in experiment [16]. The Potency in [12] was 1.48 µM (active). Further, the Potency entry in experiment [4], in experiment [11] and in experiment [20] was “inactive” each time.

(Values after PubChem BioAssay (NCATS).)
